# Measurements as given in PubChem BioAssay (Tox21).
# Results filed as inconclusive are left out. A call without a number means that no potency is given here. Activity calls are given as the source filed them. Unless noted, calls follow the shape of the dose curve; as a rule, active = well fitted curve in the direction sought with a large enough effect in the repeat runs; inconclusive = weak or mixed curves; inactive = no such curve, though single readings can be large; an effect the other way counts as inactive or inconclusive.
# Tests used:
# [1] = qHTS assay to identify small molecule HDAC inhibitors (AID 1259364); also: potency is read from the fitted curve at half-maximal effect;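 also: wild-type HCT-116 cells with endogenous class I/II HDAC activity; nearly all actives have a fitted effect of over 45% in size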
# Outline: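 Read-out: luminescence of HDAC-Glo I/II reagent, 30 min RT, reflecting class I/II deacetylase activity in whole HCT-116 cells pre-exposed 2 h to DMSO-dissolved compounds.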
# [2] = qHTS assay to identify small molecule HDAC inhibitors - cell viability counter screen (AID 1259365); also: series mostly up to about 92 µM; nearly all actives have a fitted effect of over 50% in size
# Outline: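 CellTiter-Glo luminescence (30 min, room temperature) reported viability after a 2 h compound exposure at 37 C. Cells: wild-type HCT-116, 1,500 per well, seeded the night before.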
# [3] = qHTS assay to identify small molecule agonists of the sonic hedgehog signaling (Shh) pathway (AID 1259368; calls by dose curve;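 also: NIH/3T3-derived 3T3Gli1-Luc cells carrying a stable Gli1-driven firefly luciferase reporter; series mostly up to about 92 µM; nearly all actives have a fitted effect of over 15% in size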)
# Outline: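 A Gli1 transcriptional response element controlled firefly luciferase in 3T3Gli1-Luc cells. Compounds and a positive control were added 4 hr after plating, and cells were incubated a further 24 hr at 37 C before luminescence detection.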
# [4] = qHTS assay to identify small molecule antagonists of the sonic hedgehog signaling (Shh) pathway (AID 1259369; calls by dose curve; also: nearly all actives have a fitted effect of over 45% in size; also: potency is read from the fitted curve at half-maximal effect)
# Outline: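 For antagonist detection, the reporter line received test compounds together with conditioned medium, incubated 24hr at 37 C, 5% CO2, then luminescence was recorded following 30min room-temperature luciferase reagent incubation.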
# [5] = qHTS assay to identify small molecule agonists of the sonic hedgehog signaling (Shh) pathway - cell viability counter screen (AID 1259366); also: nearly all actives have a fitted effect of over 50% in size; also: potency is read from the fitted curve at half-maximal effect
# Outline: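 Cytotoxicity counter screen: CellTiter-Fluor reagent added after 23 h compound exposure, then 1 h at 37C and fluorescence read. Cells were 3T3 Gli1-Luc, seeded 2,000 per well and dosed 4 h post-plating.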
# [6] = target: Estrogen receptor beta (Homo sapiens) (UniProt Q92731); experiment: qHTS assay to identify small molecule agonists of the estrogen receptor beta (ER-beta) signaling pathway (AID 1259377; active = well fitted activation curve with a large enough effect in the signal ratio in the repeat runs, not every such curve was filed as active; the % refers to the signal ratio)
# Estrogen receptor beta (Homo sapiens), sequence (Q92731 whole entry, looked up): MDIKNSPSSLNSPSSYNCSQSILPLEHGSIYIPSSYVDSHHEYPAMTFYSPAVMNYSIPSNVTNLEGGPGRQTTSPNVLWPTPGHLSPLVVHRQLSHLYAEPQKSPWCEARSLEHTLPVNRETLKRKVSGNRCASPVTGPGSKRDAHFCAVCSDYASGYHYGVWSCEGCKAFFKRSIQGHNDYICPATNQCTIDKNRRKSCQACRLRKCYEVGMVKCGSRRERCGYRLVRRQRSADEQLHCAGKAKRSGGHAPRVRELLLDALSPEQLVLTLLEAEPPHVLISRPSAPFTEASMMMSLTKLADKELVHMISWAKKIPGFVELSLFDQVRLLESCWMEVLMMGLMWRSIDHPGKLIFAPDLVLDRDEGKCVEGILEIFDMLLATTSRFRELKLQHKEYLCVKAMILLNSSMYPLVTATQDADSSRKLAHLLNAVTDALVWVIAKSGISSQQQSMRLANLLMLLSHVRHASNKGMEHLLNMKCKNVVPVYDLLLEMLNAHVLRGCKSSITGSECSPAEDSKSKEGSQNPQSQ
# Outline: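 Ratiometric beta-lactamase FRET read-out came after 2 h substrate loading at room temperature. It followed 16 h compound treatment at 37C of GripTite HEK293T cells carrying a UAS-bla reporter, plated in 2% charcoal-stripped FBS medium.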
# [7] = qHTS assay to identify small molecule agonists of the androgen receptor (AR) signaling pathway in the presence of an antagonist - cell viability counter screen (AID 1259379); also: nearly all actives have a fitted effect of over 25% in size; also: potency is read from the fitted curve at half-maximal effect
# Outline: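 Seed MDA-kb2 at 3,000 cells/well; incubate 5 hr, 37C, 0% CO2. Add nilutamide to 3.0uM final, then pin compounds at 15 concentrations. Incubate 16 hr. Add CellTiter-Fluor at 15 hr, read fluorescence after 1 hr.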
# [8] = qHTS assay to identify small molecule antagonists of the sonic hedgehog signaling (Shh) pathway - cell viability counter screen (AID 1259367); also: nearly all actives have a fitted effect of over 55% in size; also: potency is read from the fitted curve at half-maximal effect
# Outline: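 NIH/3T3-derived Gli1-Luc reporter cells, 2,000/well, plated 4 hr before compound addition, then stimulated with conditioned medium for 24 hr at 37C. Viability measured in the same wells by CellTiter-Fluor fluorescence, reagent added at 23 hr for 1 hr.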
# [9] = target: Estrogen receptor beta (Homo sapiens) (UniProt Q92731); experiment: qHTS assay to identify small molecule antagonists of the estrogen receptor beta (ER-beta) signaling pathway (AID 1259378; active = well fitted inhibition curve with a large enough effect in the signal ratio in the repeat runs, not every such curve was filed as active; the % refers to the signal ratio; also: potency is read from the fitted curve at half-maximal effect)
# Outline: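 ER-beta-UAS-bla HEK293T cells in 2% charcoal-stripped FBS medium treated with compound plus 1nM final 17-beta-estradiol for 16 hr at 37C. Beta-lactamase reporter read by FRET substrate fluorescence after 2 hours at room temperature.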
SMILES,Potency [1],Potency [2],Potency [3],Potency [4],Potency [5],outcome [6],Potency [7],Potency [8],Potency [9]
CC(Cc1ccc(O)c(O)c1)C(C)Cc1ccc(O)c(O)c1 (stereo not given),inactive,inactive,inactive,13.7 µM (active),,,,,
CC(C)=NNC(N)=S,inactive,inactive,inactive,13.7 µM (active),inactive,inactive,inactive,,
CO[Si](OC)(c1ccccc1)c1ccccc1,inactive,inactive,inactive,21.7 µM (active),,,inactive,43.3 µM (active),inactive
CC1(C)[C@H](C(=O)OCc2cccc(Oc3ccccc3)c2)[C@@H]1C=C(Cl)Cl,inactive,inactive,,inactive,inactive,,inactive,inactive,
CCOc1ccc([N+](=O)[O-])cc1,inactive,inactive,inactive,,,inactive,,inactive,9.83 µM (active)
CCN(CC)c1ccc(N=Nc2ccccc2)cc1,27.3 µM (active),inactive,,,30.6 µM (active),inactive,27.3 µM (active),34.4 µM (active),inactive
Nc1ccc(Oc2cccc(Oc3ccc(N)cc3)c2)cc1,inactive,inactive,inactive,8.63 µM (active),inactive,inactive,inactive,,
CCCCCCCCCCCC(=O)Cl,inactive,inactive,,inactive,inactive,,inactive,inactive,
CC(C)(C)C1=CC(=O)C(C(C)(C)C)=CC1=O,inactive,inactive,inactive,,inactive,inactive,inactive,,
CN1CCN(CCCN2c3ccccc3Sc3ccc(Cl)cc32)CC1,inactive,inactive,inactive,16.8 µM (active),10.6 µM (active),,inactive,,
CCN(CC)c1ccc(C=O)cc1,inactive,inactive,,inactive,inactive,inactive,inactive,inactive,
C=C(C)CCO,inactive,inactive,inactive,,inactive,,inactive,inactive,
CN(C)CCOc1ccc(/C(=C(/CCCl)c2ccccc2)c2ccccc2)cc1,inactive,inactive,inactive,36.1 µM (active),51 µM (active),,,,
CCc1cccc(C)c1N(C(=O)C(=O)O)C(C)COC (stereo not given),inactive,inactive,,inactive,inactive,,inactive,inactive,
O=C(Nc1ccccc1)c1cc(Cl)ccc1O,0.686 µM (active),inactive,inactive,15.4 µM (active),,inactive,13.7 µM (active),54.5 µM (active),
CC(=O)Nc1ccc(N=Nc2cc(C)ccc2O)cc1,2.73 µM (active),inactive,,15.4 µM (active),inactive,inactive,,,
Nc1cc([N+](=O)[O-])cc(Cl)c1O,inactive,inactive,,inactive,,inactive,,inactive,
CC(O)(c1ccc(Cl)cc1)c1ccc(Cl)cc1,inactive,inactive,inactive,43.3 µM (active),inactive,inactive,inactive,,
CC(C)(C)c1ccc(OC2CCCCC2O)cc1 (stereo not given),inactive,inactive,inactive,38.6 µM (active),inactive,inactive,inactive,,
COc1c(Br)cc(Br)c(C)c1Br,inactive,inactive,,inactive,inactive,,inactive,inactive,
CCCCCCCCCCCCN1CCCC1=O,inactive,inactive,inactive,inactive,,,,inactive,
O[Si](c1ccccc1)(c1ccccc1)c1ccccc1,inactive,inactive,inactive,12.2 µM (active),,inactive,inactive,,
CC1CCC(C(C)(C)O)CC1 (stereo not given),inactive,,inactive,inactive,inactive,,inactive,inactive,
